Only some compounds are listed: those with a hit (about 2.3% of all), similar ones and a draw of the others.
Pol iota inh – inhibitors of human DNA polymerase iota. Pol iota fluorescent replication assay, 10 min. AID 588590. 390,000 tested, 1% active. Potency, µM (titrated, usually from 115 µM), for the others: at the highest dose activity, negative = inhibition, hits mostly inhibitors
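Pol iota at 10 nM preincubated 15 min with compounds at room temperature; reaction started with fluorescent substrate, 50 nM final. Fluorescence read kinetically at 0 and 10 min; buffer-only wells as negative control.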
POLB inh – inhibitors of human DNA polymerase beta. Pol beta primer extension/strand displacement, fluorescence kinetic. Potency, µM (highest dose often 114 µM), for the others: at the top dose activity change, negative = inhibition, actives largely listed as inhibitors. 340,000 tested, 1.3% active. AID 485314; note: % is set by controls: 0 for no effect and ±100 for the full control effect
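Curves were derived by four-parameter Hill fits of normalized qHTS data. The kinetic fluorescent primer-extension read was taken at 0 and 10 min after 50 nM substrate, following a 15 min room-temperature preincubation of 10 nM enzyme with compounds.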
Pol kappa inh-1 – blocks human DNA polymerase kappa activity; Potency, µM (series often up to 107 µM), for the others: at the top dose activity, negative = inhibition, usual class: inhibitors; AID 588579; 400,000 tested, 0.53% active; purified Pol kappa, fluorescent DNA synthesis assay, 10 min; note: % is set by controls: 0 for no effect and ±100 for the full control effect
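Readout: fluorescence, taken kinetically at 0 and 10 min. Conditions: 10 nM Pol kappa, 15 min RT compound preincubation, 50 nM substrate final. Controls: enzyme-free buffer wells.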
WRN inhibitor – blocks human WRN helicase; Q14191; WRN helicase unwinding, fluorescent forked duplex, kinetic; Potency, µM (top dose mostly 114 µM), inactives show at the highest dose activity change, negative = inhibition, hits mostly inhibitors; 360,000 tested, 0.46% active; note: % is set by controls: 0 for no effect and ±100 for the full control effect; nearly all actives have a fitted effect of over 55% in size
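Kinetic red-fluorescence monitoring (525/598 nm) tracks WRN helicase activity after 100 nM fluorophore-quencher forked duplex and 2 mM ATP are added to 20 nM enzyme pretreated 15 min at room temperature with compound.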
Pol eta inh-1 – blocks human DNA polymerase eta activity; Q9Y253; 390,000 tested, 1.2% active; AID 588591; recombinant Pol eta, fluorescent DNA replication assay; Potency, µM (series often up to 114 µM), for the others: at the highest dose activity change, negative = inhibition, hits mostly inhibitors; note: % is set by controls: 0 for no effect and ±100 for the full control effect
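Pol eta (10 nM) was preincubated with compounds for 15 min at room temperature, after which fluorescent replication substrate (50 nM final) was added to start the reaction. Fluorescence was read kinetically at 0 and 10 min.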
TbPGK inh – blocks T. brucei phosphoglycerate kinase; shares compounds with Pol kappa inh-1; TbPGK coupled GAPDH assay, Kinase-Glo luminescence; Potency, µM (titrated, usually from 57.5 µM), without a hit: at the highest dose activity change, negative = inhibition, most hits filed as inhibitors; 500 tested, 79% active; AID 686980; note: % is set by controls: 0 for no effect and ±100 for the full control effect; nearly all actives have a fitted effect of over 65% in size
POLI cherry-pick – Inhibitors of human DNA polymerase iota, confirmation | shares compounds with Pol kappa inh-1 | AID 720496 | 1,500 tested, 77% active | Pol iota primer extension, TAMRA/BHQ fluorescence | Potency, µM, usual class: inhibitors
Pol kappa inh-2 – Pol kappa (human) inhibition, cherry-pick confirmation | shares compounds with Pol eta inh-1 | purified Pol-kappa, fluorescent strand-displacement substrate | Potency, µM, usual class: inhibitors | 920 tested, 76% active
Pol eta inh-2 – Pol eta (human) inhibition, cherry-pick confirmation; shares compounds with Pol eta inh-1; Pol eta primer extension, TAMRA/BHQ fluorescence, 10 min; Potency, µM, usual class: inhibitors; 2,600 tested, 64% active
Numbers without * were called inactive; ? = inconclusive; . = no result given; [ ] = another dose, or the depositor's remark. Calls come from the whole dose curve; as a rule, active = well fitted curve in the direction sought with a large enough effect; inconclusive = small, poorly fitted or top-dose-only effect, or another doubt; inactive = no such curve, though single readings can be large; an effect the other way counts as inactive or inconclusive. Potency is the fitted concentration of half-maximal effect.

SMILES	Pol iota inh	POLB inh	Pol kappa inh-1	WRN inhibitor	Pol eta inh-1	POLI cherry-pick	Pol eta inh-2	others
COc1ccc(/C=N/Nc2ccc(C(=O)O)cc2)c(OC)c1OC	4%	27%	-10%	5%	-6%	.	.
CCCCCn1c(N)c(-c2nc3ccccc3s2)c2c([N+](=O)[O-])nn(C)c(=O)c21	6%	34%	-14%	-14%	-8%	.	.
NS(=O)(=O)c1ccc(Oc2ccc(S(N)(=O)=O)cc2)cc1	6%	-2%	-1%	0%	-14%	.	.
CCc1ccc(NC(=O)c2ccc(F)c(S(=O)(=O)NCCc3ccc(OC)c(OC)c3)c2)cc1	?	-1%	-5%[60.1 µM]	.	-4%	.	.
CCOc1cc(/C=C2/SC(=S)NC2=O)ccc1OC(=O)c1ccco1	?	?	-23%	-5%[11.6 µM]	?	.	?
CCOC(=O)c1cc(C)n(CC2CCC(C(=O)Nc3ccc(OC)cc3)CC2)c1C (centres undefined)	8%	26%	2%	.	-6%	.	.
O=C(Nc1nccs1)[C@@H]1CC=C[C@@H]2CCN(Cc3ccc(Cl)c(Cl)c3)C(=O)[C@@H]21	9%	.	-9%	.	.	.	.
O=C1c2cc([N+](=O)[O-])cc3cc([N+](=O)[O-])cc(c23)C(=O)N1c1ccccn1	?	?	?	?	16µM*	67*	30*	Pol kappa inh-2=21*
O=C(CSc1nccc(=O)[nH]1)N1N=C2/C(=C/c3ccco3)CCCC2C1c1ccco1 (centres undefined)	45µM*	28µM*	?	?	25µM*	38*	30*
CCN(CC)c1ccc2cc(-c3nnc(-c4ccncc4)o3)c(=O)oc2c1	-13%[58.9 µM]	-14%	0%	-3%	-3%	.	.
O=C(O)c1ccc2c3c(cccc13)C(=O)N(c1ccccc1)C2=O	28µM*	20µM*	89µM*	-28%	18µM*	?	24*	Pol kappa inh-2=12*
Cc1cc(C)n2c(SCC(=O)N(CCC#N)c3ccc4c(c3)OCCO4)nnc2n1	.	.	.	-7%[11.6 µM]	20µM*	27*	48*	Pol kappa inh-2=17*
O=C(/C=C/c1ccco1)NCC1OCCc2ccccc21 (centres undefined)	14µM*	14µM*	35µM*	56µM*	13µM*	42*	43*
Cc1ccc(-n2c(C)nn(Cc3ccc([N+](=O)[O-])cc3)c2=O)cc1	5%	41%	-11%	-4%	-14%	.	.
COc1ccc(-n2nc(C(=O)NCC(=O)Nc3ccccn3)c3ccccc3c2=O)cc1Cl	1%	?	-14%	-7%	10µM*	15*	?
Cc1ccc2nc3[nH]c(=O)[nH]c(=O)c3c(N)c2c1	19%	.	11%	-6%	-28%	?	.
CCn1c(SCC(=O)OC)nc2sc3c(c2c1=O)CCC3	18µM*	13µM*	89µM*	?	?	60*	67*
COc1ccc2c(c1)c(=O)oc1cc(OCC(=O)NC3CCCCC3)ccc12	25µM*	22µM*	?	-12%[11.6 µM]	79µM*	?	67*	Pol kappa inh-2=?
COc1ccc(/C=N/Nc2cc(C)nc3ccc(OC)cc23)c(OC)c1	?	32µM*	?	13µM*	?	38*	48*

From PubChem
